Data reported in PubChem BioAssay AID1835 (Johns Hopkins Ion Channel Center, 2009).
About 750 (31%) of roughly 2,400 compounds were called active.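 Rule for the calls: active = median signal gain over dofetilide-blocked control wells reaching their mean plus 3 SD, so readout 1 at least 0; inactive = the rest.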 Some of the results follow.

target: Voltage-gated inwardly rectifying potassium channel KCNH2 (Homo sapiens) (UniProt Q12809); test: modulators restoring hERG flux under dofetilide – cell-based, thallium flux, duplicate retest, dofetilide IC70, confirmation (AID 1835); settings: hERG cell line, FluxOR thallium flux, dofetilide-blocked; at 10 µM; hits give high values
Sequence (Q12809 whole entry, looked up): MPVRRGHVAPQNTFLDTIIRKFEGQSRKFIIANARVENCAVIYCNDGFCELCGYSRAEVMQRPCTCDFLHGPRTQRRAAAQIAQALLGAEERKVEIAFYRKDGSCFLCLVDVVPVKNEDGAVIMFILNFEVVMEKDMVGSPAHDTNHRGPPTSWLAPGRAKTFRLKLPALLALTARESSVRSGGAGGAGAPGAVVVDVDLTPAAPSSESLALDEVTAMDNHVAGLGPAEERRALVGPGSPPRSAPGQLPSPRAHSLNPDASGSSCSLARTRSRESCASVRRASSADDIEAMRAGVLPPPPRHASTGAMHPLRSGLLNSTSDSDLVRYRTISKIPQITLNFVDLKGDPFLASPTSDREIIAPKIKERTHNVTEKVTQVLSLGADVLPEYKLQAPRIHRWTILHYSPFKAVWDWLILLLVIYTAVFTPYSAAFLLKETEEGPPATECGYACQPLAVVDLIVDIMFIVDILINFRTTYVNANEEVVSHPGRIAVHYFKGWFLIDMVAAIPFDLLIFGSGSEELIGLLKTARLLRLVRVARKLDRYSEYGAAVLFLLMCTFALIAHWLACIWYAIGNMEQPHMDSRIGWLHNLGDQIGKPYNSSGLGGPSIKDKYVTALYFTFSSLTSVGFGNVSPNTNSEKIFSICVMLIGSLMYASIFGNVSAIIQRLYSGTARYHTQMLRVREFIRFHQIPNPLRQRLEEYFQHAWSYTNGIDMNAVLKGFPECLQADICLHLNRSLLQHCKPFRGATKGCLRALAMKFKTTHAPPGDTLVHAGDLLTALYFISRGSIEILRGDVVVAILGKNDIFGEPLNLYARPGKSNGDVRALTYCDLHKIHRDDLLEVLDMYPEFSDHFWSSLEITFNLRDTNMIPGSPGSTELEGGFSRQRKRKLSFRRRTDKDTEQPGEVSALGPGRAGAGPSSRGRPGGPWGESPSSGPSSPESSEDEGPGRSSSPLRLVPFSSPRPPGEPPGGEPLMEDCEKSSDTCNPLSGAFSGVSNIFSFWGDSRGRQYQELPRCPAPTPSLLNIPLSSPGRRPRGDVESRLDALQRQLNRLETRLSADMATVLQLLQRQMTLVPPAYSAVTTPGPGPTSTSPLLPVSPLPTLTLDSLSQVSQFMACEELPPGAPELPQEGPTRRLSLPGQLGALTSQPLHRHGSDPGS

| Compound | activity increase over dofetilide control, less the hit threshold |
| --- | --- |
| COc1cc(/C=C2/C(=O)NN(c3ccc(Cl)c(Cl)c3)C2=O)cc([N+](=O)[O-])c1O | -1% (inactive) |
| CCc1cccc(C)c1NC(=O)C1=C(C(=O)O)CCCC1 | -14% (inactive) |
| COC(=O)c1ccc(/C=C/c2ccc3cccc(OC)c3n2)cc1 | -7% (inactive) |
| CCC(C)Sc1nc2c([nH]c3ccccc32)c(=O)n1C (stereo unspecified) | -5% (inactive) |
| COc1ccc(N2C(=O)CCC(C(=O)O)C2c2ccc(F)cc2)cc1 (stereo unspecified) | -5% (inactive) |
| O=c1cc(CN2CCN(S(=O)(=O)c3ccc4c(c3)OCCO4)CC2)c2ccc(O)cc2o1 | -5% (inactive) |
| CCCN1CCN(CCCNC(=O)Cn2nc(C)n3c(cc4cc(OC)ccc43)c2=O)CC1 | -13% (inactive) |
| O=C(NC(=S)Nc1cccc(C(F)(F)F)c1)c1csnn1 | 102% (active) |
| COc1ccc(C)cc1NC(=O)Nc1ccc(C(=O)N2CCCC2)cc1 | -5% (inactive) |
| Cc1ccc(C(C(=O)NC(C)(C)C)N(Cc2cccnc2)C(=O)C(=O)NC2CCCCC2)o1 (stereo unspecified) | 0% (active) |
| Cc1ccc(C(=O)CC(=O)c2cccc(F)c2)c(O)c1 | 1% (active) |
| Cc1ccc(C)c(NC(=O)CCN2C(=O)[C@@H]3Cc4ccccc4CN3C2=O)c1 | -17% (inactive) |
| Cc1ccc2c(c1)c1nnc(SCC(=O)Nc3ccc(N(C)C)cc3)nc1n2CC(=O)O | -9% (inactive) |
| CC1CN(C(=S)NC(=O)c2ccc(Cl)cc2)CC(C)O1 (stereo unspecified) | 5% (active) |
| O=C(N=C1SC2CS(=O)(=O)CC2N1c1cccc(Cl)c1Cl)C1CCCO1 (stereo unspecified) | -15% (inactive) |
| CCOc1ccc(S(=O)(=O)N2CCN(Cc3ccc4c(c3)OCO4)CC2)cc1C | -31% (inactive) |
| COc1ccccc1C(=O)COC(=O)c1ccc(-n2cnnn2)cc1 | -21% (inactive) |
| CCc1nnc(NC(=O)c2cccc(S(=O)(=O)N3CCN(c4ccccc4)CC3)c2)s1 | -17% (inactive) |
| CC(C)CN1C(=O)/C(=C/c2ccco2)NC1=S | -26% (inactive) |
| Cc1cc(C)cc(-n2nnc(C(=O)NCc3ccc4c(c3)OCO4)c2N)c1 | -19% (inactive) |
| Cc1ccc(-c2csc(=S)[nH]2)cc1 | 95% (active) |
| CCOC(=O)N1CCN(C(=O)CN(c2ccc(OCC)cc2)S(C)(=O)=O)CC1 | -19% (inactive) |
| Cn1cc(/C=N/n2cnc3scc(-c4ccc(Cl)cc4)c3c2=O)c2ccccc21 | -10% (inactive) |
| COc1ccc(/C(C)=N/Nc2ccc(C(=O)O)cc2)c(OC)c1 | -12% (inactive) |
| COc1cc(CNn2nnnc2N)ccc1OCC(=O)NC(C)(C)C | -15% (inactive) |
| C=CCN(CC=C)C(=S)NC(=O)Cc1cccc2ccccc12 | 17% (active) |

| Compound | activity increase over dofetilide control, less the hit threshold |
| --- | --- |
| Cc1nn(CC(=O)Nc2ccc(C(=O)N3CCCC3)cc2)c(=O)c2ccccc12 | -11% (inactive) |
| C=CCN(CC=C)C(=S)NC(=O)c1ccc([N+](=O)[O-])cc1 | 56% (active) |
| N#Cc1ccc(OCc2nnc(-c3ccc([N+](=O)[O-])cc3)o2)cc1 | -3% (inactive) |
| CC1=CN2C(=N)/C(=C/c3ccc(Sc4ccc(Cl)cc4)o3)C(=O)N=C2S1 | -2% (inactive) |
| CC(C)Oc1cccc(C(=O)N2CCCC2)c1 | -4% (inactive) |
| CCOc1ccc(-n2c(C)c(C(C)=O)c3cc(O)ccc32)cc1 | -14% (inactive) |
| CC1(C)Cc2c(sc(NC(=O)C(=O)N3CCCC3)c2C#N)CO1 | -2% (inactive) |
| O=C(NC(=S)Nc1cccc(Cl)c1)c1cncc(Br)c1 | -10% (inactive) |
| O=C(Cc1cccs1)Nn1c(Cc2cccs2)nc2ccccc2c1=O | -7% (inactive) |
| COC(=O)c1ccc(CSc2ncnc3sc(C)c(C)c23)o1 | 7% (active) |
| CC(C)CCNC(=O)CCc1nnc(Cc2c[nH]c3ccccc23)o1 | -9% (inactive) |
| O=C(NC(=S)NCCC1=CCCCC1)c1ccc(Br)o1 | 27% (active) |
| Cc1ccc(/C=N/N2C(=O)c3ccccc3NC2c2ccc(C)cc2)cc1 (stereo unspecified) | -7% (inactive) |
| CC(C)Oc1c(Cl)cc(CNC(C)(C)CO)cc1Cl | 1% (active) |
| Cc1cccc(/C=N/n2c(COc3ccccc3)n[nH]c2=S)c1 | 1% (active) |
| Cc1nn(-c2ccc(Cl)cc2)c2sc(C(=O)c3c(N)n(C)c(=O)n(C)c3=O)cc12 | 67% (active) |
| CC1(OC(=O)c2ccc(Cl)nc2)C(=O)C=C2C=C(c3ccc(C#N)cc3)OC=C2C1=O (stereo unspecified) | -3% (inactive) |
| O=C(CSc1nc2ccccc2o1)NCc1n[nH]c(=O)c2ccccc12 | -4% (inactive) |
| Cc1ccc(NC(=O)CN2C(=O)S/C(=C\c3ccc(-c4cccc(C(=O)O)c4C)o3)C2=O)cc1 | 25% (active) |
| O=C(NC(=S)N1CCCc2ccccc21)c1ccc([N+](=O)[O-])cc1 | 11% (active) |
| O=C(NC1CCCC1)C(c1ccncc1)N(Cc1ccccc1F)C(=O)c1csnn1 (stereo unspecified) | -1% (inactive) |
| CCN(CC)c1ccc(/C=c2\sc3nnc(-c4ccccc4Cl)n3c2=O)cc1 | -11% (inactive) |
| CCc1nnc(NS(=O)(=O)c2ccc(NC(=S)NC(=O)/C=C/c3ccc(OC)cc3)cc2)s1 | -4% (inactive) |
| CC(OC(=O)c1cc2c(s1)CCCCC2)C(=O)NC(N)=O (stereo unspecified) | -5% (inactive) |
| Oc1c(Br)cc(Br)cc1C=Nc1ccc2[nH]ncc2c1 | -2% (inactive) |
| N=C1S/C(=C\c2ccc(-c3cccc(Cl)c3)o2)C(=O)N1c1nccs1 | 50% (active) |

| Compound | activity increase over dofetilide control, less the hit threshold |
| --- | --- |
| CC1CN(S(=O)(=O)c2ccc(-c3nc4ccccc4s3)cc2)CC(C)O1 (stereo unspecified) | 7% (active) |
| Cc1ccc(CNC(=O)CN2C(C)CCCC2C)cc1 (stereo unspecified) | -7% (inactive) |
| CCc1c(C)nc(SC)n(CC#N)c1=O | -2% (inactive) |
| Cc1cc(C)n(-c2nc3sc4c(c3c(=O)[nH]2)CCCC4)n1 | -10% (inactive) |
| Cc1cc(F)c(F)c(C(=O)N2CCOCC2)c1 | -17% (inactive) |
| COCCN1C(=O)c2oc3cc(C)c(C)cc3c(=O)c2C1c1ccc(O)cc1 (stereo unspecified) | -7% (inactive) |
| Cc1ccc(C)n1-n1c(C)nc2scc(-c3ccccc3)c2c1=O | -20% (inactive) |
| CCOc1ccc2nc(N3C(=O)/C(=C/c4ccccc4)NC3=S)sc2c1 | 71% (active) |
| COC(=O)c1sccc1NC(=S)N1CC(C)CC(C)C1 (stereo unspecified) | -15% (inactive) |
| CC(=O)c1c(N)[nH]c(-c2ccccc2)nc1=S | 1% (active) |
| COC(=O)CSc1nc2c(c(-c3ccc(C)o3)c1C#N)CCCC2 | -18% (inactive) |
| CCn1c(=S)[nH]c2sc3c(c2c1=O)CCCCC3 | 107% (active) |
| CCN(CC)CCCNC(=O)c1cn(-c2cccc(OC)c2)c(=O)c2ccccc12 | -16% (inactive) |
| COCCOC(=O)C1=C(C)Nc2ncnn2C1c1ccc(F)cc1 (stereo unspecified) | -26% (inactive) |
| CN(C)CCCN=C(NO)c1ccc(Cl)cc1Cl | 4% (active) |
| CCCN(CC1CC1)C(=S)Nc1ccccc1F | -7% (inactive) |
| COc1ccccc1NC(=O)C(=O)NNC(=O)COc1ccc2ccccc2c1 | 94% (active) |
| O=C(NC(=S)N(CCCCO)C1CCCCC1)c1sc2ccccc2c1Cl | 29% (active) |
| C=CCN1C(=O)C(Cc2ccc(OCC)cc2)SC1=Nc1ccc(C(=O)O)cc1 (stereo unspecified) | -11% (inactive) |
| Cc1ccc(NC(=O)CSc2nnc(-c3cccnc3)n2-c2ccc(C)cc2)cc1 | -20% (inactive) |
| Cc1ccc(CCNC(=O)c2cccc(NC3=NC4CS(=O)(=O)CC4S3)c2)cc1 (stereo unspecified) | -4% (inactive) |
| C[n+]1ccccc1COc1ccc(C(C)(C)C)cc1 | -15% (inactive) |
| COc1cccc(OCC(=O)NNC(=O)C(=O)Nc2ccc(OC)cc2OC)c1 | 39% (active) |
| CCOc1ccc2nc(/N=C/c3c(C)[nH]n(-c4ccccc4)c3=O)sc2c1 | 100% (active) |
| COc1ccccc1-n1cnc2cc(NS(=O)(=O)c3ccc(Br)cc3)ccc21 | -24% (inactive) |
| c1ccc2oc(-c3nn4c(Cn5cnc6ccccc65)nnc4s3)cc2c1 | -12% (inactive) |

| Compound | activity increase over dofetilide control, less the hit threshold |
| --- | --- |
| Cc1nnc(SCC(=O)Nc2nccs2)n1N | -22% (inactive) |
| Cn1c(CNC(=O)CNC(=O)c2ccc(F)cc2)cc(=O)n(C)c1=O | -15% (inactive) |
| CC1c2nc3ccccc3n2C(CC(=O)NCCCN2CCOCC2)C(=O)N1Cc1ccccc1 (stereo unspecified) | -8% (inactive) |
| COc1ccc(C(=O)NC(=S)N2CCC(C)CC2)cc1 | -11% (inactive) |
| CCn1c(O)c(N=NC(=S)NCC2CCCO2)c2ccccc21 (stereo unspecified) | -1% (inactive) |
| CSc1nc2sc3c(c2c(=S)[nH]1)CC(C)(C)OC3 | 81% (active) |
| COc1cc2c(=O)nc3n(c2cc1OC)C(c1ccccc1)N=C(N)N3 (stereo unspecified) | -8% (inactive) |
| Nc1cc(N)nc(SCc2cc(=O)oc3cc4c(cc23)CCC4)n1 | -35% (inactive) |
| C/C(=N/NC(=O)c1ccncc1)c1ccc2c(c1)OCO2 | -9% (inactive) |
| CC(C)(C)OC(=O)NCCCC(CCCNC(=O)OC(C)(C)C)C(=O)O | -22% (inactive) |
| Cc1cc(N2CCN(C)CC2)nc(N2CCOCC2)n1 | -6% (inactive) |
| CSc1nc2c(c(=O)[nH]1)C(c1ccc(Br)cc1)CC(=O)N2 (stereo unspecified) | 25% (active) |
| Cc1c(N2C(=O)/C(=C\c3ccccc3O)SC2=S)c(=O)n(-c2ccccc2)n1C | 14% (active) |
| O=C(COC(=O)C1CCC(=O)N1)Nc1ccc(Oc2ccccc2)cc1 (stereo unspecified) | -9% (inactive) |
| O=[N+]([O-])c1ccc(CSc2nnc(SCc3ccc(Cl)cc3)s2)cc1 | 0% (inactive) |
| CSc1nc2ccc(S(=O)(=O)N3CCc4ccccc43)cc2s1 | 0% (inactive) |
| Nc1ncnc(NC2CCS(=O)(=O)C2)c1[N+](=O)[O-] (stereo unspecified) | -12% (inactive) |
| COc1ccc(C(=O)O)cc1S(=O)(=O)Nc1cccc(C(F)(F)F)c1 | -4% (inactive) |
| CCOc1ccc(/C=C2/SC(=O)NC2=S)cc1 | 92% (active) |
| Cn1cnnc1SCC(=O)NCc1ccccc1 | -20% (inactive) |
| COc1ccccc1C(=O)NNC(=S)NC(=O)c1sc2ccccc2c1Cl | 43% (active) |
| ON/C=N/C(=S)Nc1ncc(C(F)(F)F)cc1Cl | 22% (active) |
| COc1ccc2nc(N3CCCCC3)c(/C=C3\SC(=S)NC3=O)cc2c1 | 3% (active) |
